ROMK mod: modulates human ROMK potassium channel activity; B-score at 10 µM; actives 2% (n = 130,000); Tet-inducible ROMK, thallium flux fluorescence; actives lie on both sides; P48048;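 active = signal ratio slope over the read window, or its plate-corrected B-score, at least 3 SD from the plate mean, either direction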;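 also: B-score of the F/F0 ratio slope over 7 to 12 s after thallium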
Target sequence (P48048 whole entry, looked up): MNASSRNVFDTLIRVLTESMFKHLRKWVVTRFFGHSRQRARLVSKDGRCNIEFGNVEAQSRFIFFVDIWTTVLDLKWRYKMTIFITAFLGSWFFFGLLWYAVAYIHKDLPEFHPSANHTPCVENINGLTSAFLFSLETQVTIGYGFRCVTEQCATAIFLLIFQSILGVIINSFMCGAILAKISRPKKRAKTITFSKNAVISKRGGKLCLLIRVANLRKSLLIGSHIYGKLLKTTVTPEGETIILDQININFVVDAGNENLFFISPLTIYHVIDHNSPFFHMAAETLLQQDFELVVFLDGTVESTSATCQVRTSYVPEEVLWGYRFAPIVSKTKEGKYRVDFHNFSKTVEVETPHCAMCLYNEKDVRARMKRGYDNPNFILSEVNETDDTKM
Lmaj promast: Leishmania major promastigote growth inhibition; Leishmania major promastigotes, resazurin fluorescence viability; inhibition, % at 10 µM; AID 1063; actives 9% (n = 200,000); in the data active = inhibition above about 50%;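 also: promastigotes grown with compound for 44 hours at 28 °C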
INS promoter inh: TRM-6 insulin promoter activity inhibition | TRM-6 cells (human fetal islet line), insulin promoter-eGFP reporter, imaging; reporter expression induced with tamoxifen | inhibition, % at 2 µM | actives 0.9% (n = 130,000);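 active = inhibition above the mean plus 3 SD, with well images judged a real hit on visual review, cut at about 60% in these data, passing the limit was not always enough; inconclusive = inhibition over the cutoff but images rejected on review; inactive = inhibition not above the cutoff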
Ins promoter up: MIN6 insulin promoter up-regulation. MIN6 insulin promoter-GFP reporter, high-content imaging; hits give high values. z-score at 5 µM. actives 0.3% (n = 190,000);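 active = z-score above 3 at 5 µM with at least 500 cells counted in the well; inconclusive = wells under 500 cells, flagged as cytotoxic or low count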
Cl transport mod: modulators of human KCC2 chloride dependent transport | AID 1456 | KCC2 cells, thallium flux FluoZin-2 fluorescence | B-score of Tl+ flux slope (higher = more flux/activation; lower = inhibition) at 10 µM | actives 2.2% (n = 190,000) | Q9H2X9;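 active = thallium flux slope and its plate-corrected score both differing from the plate sample mean at a set confidence after two filtering rounds, in either direction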;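 also: slope of fluorescence scaled to starting intensity during 10 to 20 s after thallium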
WT yeast gro inh: growth inhibition of WT yeast, mitochondrial fusion screen; mitochondrial fusion phenotypic screen, WT strain; inhibition, % at 10 µM; actives 2.1% (n = 190,000); AID 1362; in the data active = inhibition above about 58%; tested in S. cerevisiae
Hits are given with their value. Only some compounds are listed: those with a hit (about 12% of all), similar ones and a draw of the others.

Screening Cc1cc2c(nc1C)CCCN2C[C@@H](C)O/N=C1/[C@H]2CCn3c(=O)n(-c4ccccc4)c(=O)n3[C@H]2[C@H](O)[C@@H]2O[C@H]12 returned ROMK mod inactive, Lmaj promast inactive, INS promoter inh inactive, Ins promoter up inactive, Cl transport mod inactive and WT yeast gro inh inactive.
Screening Cc1cc(C)c2c(CN3CCN(Cc4ccc5c(c4)OCO5)CC3)cc(=O)oc2c1C returned Lmaj promast inactive, INS promoter inh inactive, Ins promoter up inactive and WT yeast gro inh inactive.
`O=C(Nc1ccc(Cl)cc1)c1ccc2c(c1)OCO2` gave Lmaj promast inactive, INS promoter inh inactive, Ins promoter up inactive, Cl transport mod inactive and WT yeast gro inh 80.
O=C(NCC(c1cccnc1)N1CCN(c2ccc(F)cc2)CC1)c1ccccc1 (centres undefined) was read as ROMK mod inactive, Lmaj promast 89, INS promoter inh inactive, Ins promoter up inactive and WT yeast gro inh inactive.
Screening c1ccc(-n2c(Cc3cccnc3)nc3cnccc32)cc1 returned ROMK mod inactive, Lmaj promast inactive and Cl transport mod inactive.
COc1ccccc1N/C(N)=N/c1nc(C)cc(C)n1 was read as Ins promoter up inactive and Cl transport mod inactive.
`Nc1nc(CCl)nc(Nc2ccccc2)n1` gave ROMK mod inactive, Lmaj promast inactive, INS promoter inh inactive, Ins promoter up inactive, Cl transport mod inactive and WT yeast gro inh inactive.
COc1ccc(/C=N/OCC(=O)Nc2cc(C)on2)cc1OC was read as Lmaj promast inactive, Ins promoter up inactive, Cl transport mod inactive and WT yeast gro inh inactive.
For CCOC(=O)CSc1ccc(-c2nc3ccccc3[nH]2)cn1 the results were Lmaj promast inactive, INS promoter inh inactive, Ins promoter up inactive, Cl transport mod inactive and WT yeast gro inh inactive.
`CCOC(=O)C(C(=O)OCC)c1cc(Br)c2noc3c2c1C(=O)c1ccccc1-3` gave Lmaj promast 100, INS promoter inh inactive, Ins promoter up inactive and WT yeast gro inh inactive.
For COC(=O)c1cc(=O)n(Cc2ccco2)c(=Nc2ccc(F)cc2)s1 the results were Lmaj promast 96, Ins promoter up inactive, Cl transport mod inactive and WT yeast gro inh inactive.
COc1ccc(S(=O)(=O)Nc2ccccc2OC)cc1NC(=O)c1cc2ccccc2oc1=O was read as Lmaj promast inactive, Ins promoter up inactive, Cl transport mod inactive and WT yeast gro inh inactive.
Screening COc1ccc(C(C)(C)C)cc1NC(=O)Nc1ccc2c(c1)OCO2 returned ROMK mod inactive, Lmaj promast 99.5, INS promoter inh inactive, Cl transport mod inactive and WT yeast gro inh 67.8.
For Cc1[nH]n2c(=O)c3c(nc2c1-c1ccccc1)CCC3 the results were Lmaj promast inactive, INS promoter inh 83.3, Ins promoter up inactive, Cl transport mod inactive and WT yeast gro inh inactive.
For O=C(CN(Cc1ccccc1)S(=O)(=O)c1ccc(Br)cc1)N/N=C/c1ccccc1C(=O)O the results were Ins promoter up inactive and Cl transport mod inactive.
Cc1cc(C)nc(Nc2nc3ccccc3[nH]2)n1 was read as Lmaj promast inactive, INS promoter inh inactive, Cl transport mod inactive and WT yeast gro inh inactive.
CCOC(=O)c1ccc(NC(=O)CSc2nnc(NC(=O)c3ccc(S(=O)(=O)N4CCOCC4)cc3)s2)cc1 was read as ROMK mod inactive, Lmaj promast 91, INS promoter inh inactive, Ins promoter up inactive, Cl transport mod inactive and WT yeast gro inh inactive.
CC1CCN(c2nc3ccccc3nc2C(C#N)S(=O)(=O)c2ccccc2)CC1 (centres undefined) was read as WT yeast gro inh inactive.
For Fc1cccc(-c2cc3nc4c(c(NCc5ccco5)n3n2)CCCC4)c1 the results were ROMK mod inactive, Lmaj promast 87, Ins promoter up inactive, Cl transport mod inactive and WT yeast gro inh 83.
Screening CCC(C)c1ccc(NC(=S)NCc2ccccc2OC)cc1 (centres undefined) returned ROMK mod inactive, Lmaj promast inactive, Ins promoter up inactive, Cl transport mod inactive and WT yeast gro inh 77.
Screening COc1cc2c(cc1OC)CN(c1nc(CN3CCOCC3)nc3sc4c(c13)CCCC4)CC2 returned ROMK mod inactive, Lmaj promast inactive, INS promoter inh inactive, Ins promoter up inactive, Cl transport mod inactive and WT yeast gro inh inactive.
For CN1/C(=C\C(=S)NC(=O)c2ccc([N+](=O)[O-])cc2)C(C)(C)c2ccccc21 the results were Lmaj promast inactive, Ins promoter up inactive, Cl transport mod inactive and WT yeast gro inh inactive.
COc1ccc(CCNC(=O)C2CCN(C(=O)c3cccs3)CC2)cc1 was read as ROMK mod inactive, Lmaj promast inactive, Ins promoter up inactive, Cl transport mod inactive and WT yeast gro inh inactive.
Screening CCOc1ccccc1NC(=O)CCN1CCN(S(=O)(=O)c2ccc(Br)cc2)CC1 returned Lmaj promast inactive, INS promoter inh inactive, Ins promoter up inactive, Cl transport mod inactive and WT yeast gro inh inactive.
`CC1(C)Cc2c(sc3nc[nH]c(=O)c23)CO1` gave ROMK mod inactive, Lmaj promast inactive, INS promoter inh 100, Ins promoter up inactive, Cl transport mod inactive and WT yeast gro inh inactive.
Screening COc1ccc(NC(=S)N2CCN(Cc3ccc(C)cc3)CC2)cc1 returned ROMK mod inactive, Lmaj promast 62, Ins promoter up inactive, Cl transport mod inactive and WT yeast gro inh inactive.
Screening O=C(NCC1CCCO1)c1c(O)c2cccc3c2n(c1=O)CCC3 (centres undefined) returned ROMK mod inactive, Lmaj promast inactive, INS promoter inh 71, Ins promoter up inactive and WT yeast gro inh inactive.
CC1(C)Cc2c(sc3nc(C4CCCCC4)n(N)c(=O)c23)CO1 was read as Ins promoter up inactive and Cl transport mod inactive.
For CC(=O)C(C)Oc1cc(C)cc2oc(=O)c(C)c(C)c12 (centres undefined) the results were Lmaj promast inactive, Ins promoter up inactive, Cl transport mod inactive and WT yeast gro inh inactive.
`O=C(c1ccncc1)N1CCN(c2ccc(F)cc2)CC1` gave ROMK mod inactive, Lmaj promast inactive, Ins promoter up inactive, Cl transport mod inactive and WT yeast gro inh inactive.
CS(=O)(=O)N(CC(=O)Nc1ccc2c(c1)OCO2)c1ccc2c(c1)OCO2 was read as ROMK mod inactive, Lmaj promast inactive, Cl transport mod inactive and WT yeast gro inh inactive.
For COC(=O)c1cccc(NC(=O)CCc2cc(OC)c(OC)c(OC)c2)c1 the results were Lmaj promast 59.1, INS promoter inh inactive, Ins promoter up inactive, Cl transport mod inactive and WT yeast gro inh inactive.
For CCn1c(O)c(N=NC(=O)CNC(=O)c2ccco2)c2ccccc21 the results were Lmaj promast inactive, Ins promoter up inactive, Cl transport mod inactive and WT yeast gro inh inactive.
`Cc1ccc(NC(=S)c2nc3ccccc3[nH]2)c(C)c1` gave ROMK mod inactive, Lmaj promast 87, INS promoter inh inactive, Ins promoter up inactive, Cl transport mod 65 and WT yeast gro inh inactive.

Screening results from PubChem.
